Source: PubChem
Sampled rows, rich in hits. Any-hit rate of the full collection: about 3.8%.
Mdm2 MdmX PPI – human Mdm2/MdmX binding inhibition; inhibition, % at 8 µM; AID 485346; 330,000 compounds, 3% hits; O15151+Q00987; SaOS-2 split-luciferase Mdm2/MdmX complementation, luminescence;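 active = inhibition of at least 50% at 8 µM in the primary screen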
NTR1 agonist – activates human neurotensin receptor 1; P30989; NTR1-U2OS beta-arrestin-GFP spot imaging, agonist mode; 330,000 compounds, 0.17% hits; activation, % at 20 µM; AID 493036;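 active = activation at or above 40% of the spot to cytoplasm intensity ratio, with at least 20 cells analyzed; inconclusive = wells under 20 cells, flagged as cytotoxic or low count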
Target sequence (P30989 whole entry, looked up): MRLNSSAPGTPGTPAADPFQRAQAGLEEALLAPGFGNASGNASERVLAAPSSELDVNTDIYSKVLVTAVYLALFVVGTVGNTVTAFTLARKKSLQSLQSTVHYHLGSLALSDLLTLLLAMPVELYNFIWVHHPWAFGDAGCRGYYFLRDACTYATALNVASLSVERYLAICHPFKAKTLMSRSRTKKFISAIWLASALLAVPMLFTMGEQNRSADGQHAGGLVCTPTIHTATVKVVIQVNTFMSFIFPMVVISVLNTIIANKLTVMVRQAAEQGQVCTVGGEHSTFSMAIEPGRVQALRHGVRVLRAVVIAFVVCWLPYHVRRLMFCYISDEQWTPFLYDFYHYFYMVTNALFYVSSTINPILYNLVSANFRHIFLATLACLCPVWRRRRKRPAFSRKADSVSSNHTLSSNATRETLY
Beta cell apopt – beta cell apoptosis inhibition; protection from apoptosis, % (no concentration beside the values); INS-1E cytokine-induced death, ATP luminescence, 48 h; percent of positive-control rescue, neutral wells zero; 300,000 compounds, 0.8% hits; AID 435005;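 active = Every replicate reaches about 75%, or at least half do and their mean reaches it too, limit read from the data; inconclusive = At least half of replicates reach the limit but their mean does not; inactive = Under half of replicates reach the limit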;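 also: higher means more ATP so stronger rescue from cytokine killing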
A1 inh – inhibitors of the anti-apoptotic protein A1, read as caspase activation; MEF A1-2A-BIM cells, Caspase-Glo 3/7 luminescence, 3 h; percent of clofoctol response, vehicle zero; caspase activation, % (test concentration not listed); 330,000 compounds, 0.066% hits; AID 2462;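 active = over half of replicate activation scores above 10%, or exactly half above 10 with the replicate mean above 10; inconclusive = replicate mean below 10 yet half the replicates above 10; inactive = over half of replicates below 10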
Jurkat NFkB inh – inhibitors of the PMA/ionomycin-induced NF-kB reporter in Jurkat cells; PMA/ionomycin-induced NF-kB luciferase reporter, luminescence; inhibition, % at 4 µM; 330,000 compounds, 0.53% hits; AID 435003; in the data active = inhibition above about 50%
697 NFkB inh – inhibitors of the PMA/ionomycin-induced NF-kB reporter in 697 B cells; 697 B-cell NF-kB luciferase reporter, 16 h; inhibition, % at 4 µM; 330,000 compounds, 0.33% hits; AID 435022; in the data active = inhibition above about 35%
Mdm2 MdmX conf – confirmation of human Mdm2/MdmX interaction inhibitors | shares compounds with Mdm2 MdmX PPI | Mdm2-MdmX binding, luminescent assay | inhibition, % at 8 µM | 10,000 compounds, 55% hits; in the data active = inhibition above about 40%
Full FLuc ctr – counter-screen for Mdm2/MdmX inhibitors: full-length luciferase | shares compounds with Mdm2 MdmX PPI | inhibition, % at 8 µM | 6,200 compounds, 77% hits | SaOS-2 full-length luciferase counterscreen, luminescence | AID 504607;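 active = mean inhibition at 8 µM reaching about 37%, which flags the compound as non-specific, limit read from the data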;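 also: p53-null SaOS-2 cells with luciferase driven by a doxycycline-inducible promoter; compound on cells about two nights before reading with doxycycline added after day one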
Of the large screens only hits and unclear results are named; the others gave an inactive call (follow-up assays come after a bar, where shown); ! = not active in a repeat.

O=C(/C=C/c1ccccc1)NCc1cccnc1	none
Cc1ccc(-c2cc(-c3ccccc3Cl)c(C#N)c(N)n2)o1	none
Cc1ccc2nc(-c3ccc(NC(=S)NC(=O)C(C)C)cc3)sc2c1	none
COc1ccc(CN(C)CC(=O)Nc2cccc(S(=O)(=O)N(C)c3ccccc3)c2)c(OC)c1	none
C/C(=N\NC(=O)c1ccc(Cl)c(Cl)c1)c1ccc(Br)s1	Mdm2 MdmX PPI 68 | Mdm2 MdmX conf 55 | Full FLuc ctr 47
CCCOc1c(OC)cccc1C1CC(=O)Nc2cc(OC)c(OC)c(OC)c21 (centres undefined)	none
Cc1ccc(C(O)(C(=O)NNc2ccc3ccccc3n2)c2ccc(C)cc2)cc1	Mdm2 MdmX PPI 51! | Mdm2 MdmX conf inactive
O=C(N/N=C1/CCCc2ccccc21)C(c1ccccc1)c1ccccc1	Mdm2 MdmX PPI 58 | Mdm2 MdmX conf inactive
CC(=O)N(C(C)=O)n1c(C)nc2sc3c(c2c1=O)CCCC3	Mdm2 MdmX PPI 73 | Mdm2 MdmX conf 80 | Full FLuc ctr 45
CCCn1c(NC(=O)CN2C(=O)NC3(CCCC3)C2=O)nc2ccccc21	none
O=C(Cc1ccccc1)Nc1ccc2oc(-c3cccnc3)nc2c1	none
Cc1c(C#N)c(O)n(CCO)c(=O)c1N=Nc1ccc2c(c1)COC2=O	Mdm2 MdmX PPI 91 | Mdm2 MdmX conf inactive
CCCCCCN(C(=O)CCCCCN1C(=O)NC(c2ccc(C(C)(C)C)cc2)C(C(=O)OCc2ccccc2)=C1C)C(C(=O)NCCCC)c1ccc(OCC(=O)OC)c(C(=O)OC)c1 (centres undefined)	Mdm2 MdmX PPI 77.0 (no result: Beta cell apopt, A1 inh) | Mdm2 MdmX conf inactive
Cc1ccc(S(=O)(=O)C(NC(=O)c2ccccc2)=C(Cl)Cl)cc1	Mdm2 MdmX PPI 65.3 | Mdm2 MdmX conf inactive
Cc1ccc(NC(=O)c2ccccc2O)cc1	none
COC(=O)[C@]1(Cc2ccccc2)N[C@H](c2ccc(-c3ccc(Cl)c(Cl)c3)cc2)[C@@H]2C(=O)N(C)C(=O)[C@@H]21	Mdm2 MdmX PPI 56 | Mdm2 MdmX conf 51 | Full FLuc ctr 82
CCOC(=O)CSc1nc2cc3c(cc2cc1C)OCO3	none
CC1CCN(c2cc(N3CCOCC3)c([N+](=O)[O-])cc2F)CC1	none
CC(NC(=O)Cn1ncc(Cl)c(Cl)c1=O)C12CC3CC(CC(C3)C1)C2 (centres undefined)	none (no result: Mdm2 MdmX PPI, NTR1 agonist, Jurkat NFkB inh, 697 NFkB inh)
COC(=O)c1[nH]c2c(c1C)C(=O)CC(c1ccccc1)C2 (centres undefined)	Mdm2 MdmX PPI 69.7 | Mdm2 MdmX conf 55.3 | Full FLuc ctr 89.5
CCc1ccc(Nc2n[n+](-c3ccccc3)c(-c3cc(OC)c(OC)cc3Br)s2)cc1	none
CNC(=O)c1nc(C)c(C2(C)CC(c3cccc([N+](=O)[O-])c3)=NO2)s1 (centres undefined)	Mdm2 MdmX PPI 52.6 | Mdm2 MdmX conf 43.0 | Full FLuc ctr 57.3
COC(=O)CCC[C@H]1CC2(C[C@H](CCCO[Si](C)(C)C(C)(C)C)N1C(=O)OC(C)(C)C)OCCO2	none
NC(=O)N/N=C/c1c(Sc2nnnn2-c2ccccc2)nc2ccccn2c1=O	Mdm2 MdmX PPI 62.0 | Mdm2 MdmX conf 50.1 | Full FLuc ctr inactive
Nc1c(C(=O)NC2CCCC2)c2nc3ccccc3nc2n1/N=C/c1ccco1	Mdm2 MdmX PPI 73 | Mdm2 MdmX conf inactive
COc1ccccc1C1CC(=O)Oc2cc(C)c(Br)c(C)c21 (centres undefined)	none (no result: Beta cell apopt, A1 inh, Jurkat NFkB inh)
Cc1ccc2oc(-c3ccc(NC(=O)c4ccncc4)cc3O)nc2c1	none
CCOC(=O)C1=C(CN2CCSCC2)NC(=O)NC1c1ccc2c(c1)OCO2 (centres undefined)	none
C[C@@H]1CN([C@@H](C)CO)C(=O)c2cc(NS(C)(=O)=O)ccc2O[C@@H]1CN(C)S(=O)(=O)c1ccccc1	none (no result: Beta cell apopt, A1 inh)
Brc1cccc(-c2nc3cccnc3nc2-c2cccc(Br)c2)c1	none
C/C(=N/NC(=O)c1cccs1)c1ccc(NC(=O)COc2ccc(Cl)cc2Cl)cc1	Mdm2 MdmX PPI 75 | Mdm2 MdmX conf inactive
CC1CN(S(=O)(=O)c2ccc(C(=O)Nc3nnc(-c4ccccn4)o3)cc2)CC(C)O1 (centres undefined)	none
CCCCOC(=O)Cn1c2ccc(OC)cc2c2nc3ccccc3nc21	Mdm2 MdmX PPI 75 | Mdm2 MdmX conf inactive
CCOC(=O)[C@H]1[C@H]2COc3ccccc3[C@@H]2N2C(=O)CNC(=O)[C@@]12C	none
Cc1[nH]n(C(N)=S)c(=O)c1N=Nc1cccc(C(F)(F)F)c1	none
CC1CCc2c(sc3ncn(CCO)c(=O)c23)C1 (centres undefined)	none
CCOC(=O)c1sc(N(Cc2ccccc2)C(=O)CCl)nc1C	Mdm2 MdmX PPI 65 | Mdm2 MdmX conf inactive
C[C@H](NC(=O)C1CCN(S(=O)(=O)c2ccccc2)CC1)C(=O)NCc1ccc(Cl)c(Cl)c1	none
O=[N+]([O-])/C=C\c1ccc(N2CCOCC2)cc1	none
CCN(CC)C(=O)/C(=C/c1cn(S(=O)(=O)N(C)C)c2ccccc12)NC(=O)c1ccc(OC)cc1	Mdm2 MdmX PPI 61 | Mdm2 MdmX conf inactive
Cc1cc(C)cc(NC(=O)CSc2nc3[nH]ncc3c(=O)[nH]2)c1	Mdm2 MdmX PPI 60.2 (no result: Beta cell apopt) | Mdm2 MdmX conf 61.6 | Full FLuc ctr 49.6
Cc1ccc(-c2c3c(nc4sc(C(N)=O)c(N)c24)CCC3)cc1	Mdm2 MdmX PPI 56 | Mdm2 MdmX conf 55 | Full FLuc ctr 47
O=C(/C=C/c1cc([N+](=O)[O-])ccc1OC(F)F)Nc1cccc([N+](=O)[O-])c1	Mdm2 MdmX PPI 74.6 (no result: Beta cell apopt, A1 inh) | Mdm2 MdmX conf inactive
COCCCNC(=O)C[C@H]1C[C@H](C(=O)N(C(C)C)C(C)C)[C@@]2(C)c3[nH]c4cc(-c5ccco5)ccc4c3CCN2C1=O	none (no result: Beta cell apopt, A1 inh, Jurkat NFkB inh)
CC1CCc2c(sc3ncn(CC(=O)N=Nc4c(O)[nH]c5ccccc45)c(=O)c23)C1 (centres undefined)	Mdm2 MdmX PPI 53.4 | Mdm2 MdmX conf inactive
COC(=O)c1ccc(NC(=O)C2CCCN2C(=O)OCc2ccccc2)cc1 (centres undefined)	none
COc1cccc(CN(C)C(=O)C(CCSC)NS(=O)(=O)c2ccc3c(c2)OCCO3)c1OC (centres undefined)	Mdm2 MdmX PPI 67.1 (no result: Beta cell apopt) | Mdm2 MdmX conf 55.8 | Full FLuc ctr 71.7
COc1ccc(C(=O)NCCc2ccccc2F)cc1OC1CCN(C(C)=O)CC1	none
O=C(NCCC1CCCCN1S(=O)(=O)c1ccccc1)C(=O)NCc1ccncc1 (centres undefined)	none (no result: Beta cell apopt)
O=C(Nc1nc2cc3c(cc2s1)OCO3)C1=COCCO1	Mdm2 MdmX PPI 52 | Mdm2 MdmX conf inactive
O=C(/C=C/c1ccc(Cl)cc1)c1ccc([N+](=O)[O-])o1	Mdm2 MdmX PPI 98, Beta cell apopt 115, A1 inh 9.9 | Mdm2 MdmX conf 100 | Full FLuc ctr inactive
C/C(=C\[C@@H](NP(=O)(c1ccccc1)c1ccccc1)c1ccccc1)CO[Si](c1ccccc1)(c1ccccc1)C(C)(C)C	Mdm2 MdmX PPI 76 | Mdm2 MdmX conf inactive
